Screening data from PubChem BioAssay.
GLA inh pH 4.5 = qHTS Assay for Inhibitors of Human alpha-Galactosidase at pH 4.5 | 230,000 tested, under 10 active | purified enzyme, 4-MU-alpha-Gal fluorescence, pH 4.5 | activity change, negative = inhibition, % at 105 µM | Alpha-galactosidase A (Homo sapiens), P06280
CXXC DNA block = qHTS Fluorescence Polarization Assay for Inhibitors of MLL CXXC domain - DNA interaction; Potency, µM (series often up to 115 µM), hits mostly inhibitors; MLL-CXXC / FITC-HOXA9 DNA fluorescence polarization; hit rate 0.037% among 290,000; Histone-lysine N-methyltransferase 2A (Homo sapiens), Q03164; active means well fitted inhibition curve with a large enough effect in the polarisation, with a control signal flat, not every such curve was filed as active; inconclusive means small, poorly fitted or top-dose-only effect, or effect the other way, or a change in a side signal; inactive means no such curve, though single readings can be large or run the other way; the % refers to the polarisation
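Steps: dispense CXXC domain solution (7 uM) → pin compounds or unlabeled HOX-A9 DNA control → 5 min ambient → add FLSN-HOX-A9 solution (50 nM) → spin → 30 min ambient → fluorescence polarization. Tris pH 7.5/NaCl/DTT/BSA buffer.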
Menin MLL FP TR = qHTS Assay for Inhibitors Targeting the Menin-MLL Interaction in MLL Related Leukemias: Competition With Texas Red Labeled MLL-derived Mutant Peptide; Menin + Texas Red MLL mutant peptide, fluorescence polarization; hit rate 0.23% among 270,000; Potency, µM (series often up to 61.6 µM), actives largely listed as inhibitors; active means well fitted inhibition curve with a large enough effect in the polarisation, with a control signal flat, not every such curve was filed as active; inconclusive means small, poorly fitted or top-dose-only effect, or effect the other way, or a change in a side signal; inactive means no such curve, though single readings can be large or run the other way; the % refers to the polarisation
GLA spleen mod = qHTS Assay for Inhibitors and Activators of Human alpha-Galactosidase From Spleen Homogenate; hit rate 0.008% among 240,000; Potency, µM (titrated, usually from 80 µM), actives largely listed as inhibitors; human spleen homogenate, 4MU-alpha-Gal fluorescence, 40 min; AID 2107, 2009
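Human spleen homogenate (1 ug) as enzyme source, 4-methylumbelliferyl-alpha-D-galactopyranoside 1 mM final, citrate/phosphate pH 5.0 with 0.01% Tween-20. Compounds 40 min at 37C, NaOH/glycine stop; fluorescence Ex 365/Em 440, Hill-fit AC50.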
Integrin act MD = qHTS for Activators of Integrin-Mediated Alleviation for Muscular Dystrophy | AID 624291, 2012 | Potency, µM (series often up to 38.3 µM), most hits filed as activators | hit rate 0.064% among 350,000 | alpha7betagal myoblasts, beta-gal FDG fluorescence, 48 h; further: nearly all actives have a fitted effect of over 60% in size
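alpha7betagal+/- myoblasts (passage 13, 250/well) treated 48 h at 37C with compounds at 1:260 dilution of DMSO stock. Lysed, then beta-galactosidase activity read as FDG fluorescence (ex 480/em 540) after 30 min, with pre-read for autofluorescence.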
Menin MLL FP FL = qHTS Assay for Inhibitors Targeting the Menin-MLL Interaction in MLL Related Leukemias: Competition With Fluorescein Labeled MLL-derived Peptide; Fluorescence polarization, fluorescein-MLL peptide displacement from menin; FP activity change, % at 61.4 µM; 290,000 tested, under 10 active; AID 1766, 2009; active means well fitted curve in the direction sought with a large enough effect in the polarisation, not every such curve was filed as active; inconclusive means small, poorly fitted or top-dose-only effect, or effect the other way, or a change in a side signal; inactive means no such curve, though single readings can be large or run the other way; the % refers to the polarisation
MLL CXXC Fl = qHTS Fluorescence Polarization (FP) Assay for Inhibitors of MLL CXXC domain - DNA interaction: Fluorescein FP; shares compounds with CXXC DNA block; MLL CXXC-DNA binding, fluorescein FP; Potency, µM (titrated, usually from 345 µM), hits mostly inhibitors; hit rate 70% among 200; AID 624160, 2012; further: nearly all actives have a fitted effect of over 80% in size
MLL CXXC TxRed = qHTS Fluorescence Polarization (FP) Assay for Inhibitors of MLL CXXC domain - DNA interaction: Texas Red FP; shares compounds with CXXC DNA block; MLL CXXC-DNA binding, Texas Red fluorescence polarization; Potency, µM (titrated, usually from 345 µM), actives largely listed as inhibitors; hit rate 40% among 200; further: nearly all actives have a fitted effect of over 75% in size
MLL CXXC HTRF = qHTS Fluorescence Polarization (FP) Assay for Inhibitors of MLL CXXC domain - DNA interaction: HTRF Assay; shares compounds with CXXC DNA block; MLL CXXC-DNA binding, HTRF, biochemical; Potency, µM (series often up to 172 µM), most hits filed as inhibitors; hit rate 30% among 210; further: nearly all actives have a fitted effect of over 80% in size
Large screens that a line does not name were inactive (follow-up assays come after a bar, where shown); ! = a repeat was not active. This is one part of a sample in which hits are shown more often than they occur. Unless noted, the call rests on the fitted dose curve; in most records, active means well fitted curve in the direction sought with a large enough effect; inconclusive means small, poorly fitted or top-dose-only effect, or another doubt; inactive means no such curve, though single readings can be large; an effect the other way counts as inactive or inconclusive.

CCOC(=O)N1CC(C)N(/[N+]([O-])=N/Oc2ccc([N+](=O)[O-])cc2[N+](=O)[O-])CC1C (centres undefined)	Menin MLL FP TR inconclusive (no result: GLA inh pH 4.5, CXXC DNA block, Integrin act MD)
CC(=O)C[C@@H](c1ccccc1)c1c(O)c2ccccc2oc1=O	Menin MLL FP FL inconclusive (no result: GLA inh pH 4.5, CXXC DNA block, Integrin act MD)
O=C(O)CCn1cc(C=C2C(=O)NC(=S)NC2=O)c(-c2ccccc2)n1	CXXC DNA block 32µM | MLL CXXC Fl 4µM | MLL CXXC TxRed 89µM | MLL CXXC HTRF 6.1µM
NC(Cc1cc(O)c(O)cc1O)C(=O)O (centres undefined)	CXXC DNA block inconclusive, Menin MLL FP TR inconclusive, Menin MLL FP FL inconclusive (no result: Integrin act MD) | MLL CXXC Fl 18µM | MLL CXXC TxRed inconclusive | MLL CXXC HTRF 31µM
C[C@@H]1O[C@@H](O[C@H]2CC[C@@H](O[C@H]3[C@H](O)C[C@H](c4ccc5c(c4O)C(=O)C4=C(C5=O)[C@@]5(O)C(=O)C[C@](C)(O[C@H]6CC[C@H](O[C@H]7C=CC(=O)[C@H](C)O7)[C@H](C)O6)C[C@@]5(O)C=C4)O[C@@H]3C)O[C@H]2C)C=CC1=O	Menin MLL FP TR inconclusive (no result: GLA inh pH 4.5, CXXC DNA block, Integrin act MD)
COc1cccc2c1C(=O)c1c(O)c3c(c(O)c1C2=O)C[C@@](O)(C(=O)CO)C[C@@H]3O[C@H]1C[C@H](N)[C@H](OC2CCCCO2)[C@H](C)O1 (some centres undefined)	CXXC DNA block 63µM, Menin MLL FP TR inconclusive, Menin MLL FP FL inconclusive (no result: GLA inh pH 4.5, GLA spleen mod, Integrin act MD) | MLL CXXC Fl 36µM | MLL CXXC TxRed 45µM | MLL CXXC HTRF inactive
Cc1cc(C(=O)CS(=O)(=O)c2ccc(F)cc2)cc(C)c1OC(=O)N(C)C	GLA spleen mod 28µM
O=C(Nc1ccc(F)cc1F)c1cccnc1Oc1cccc(C(F)(F)F)c1	Menin MLL FP TR 32µM
CCOP(=O)(OCC)O/C(=C/Cl)c1ccc(Cl)cc1Cl	CXXC DNA block 63µM, Menin MLL FP FL inconclusive (no result: GLA inh pH 4.5, GLA spleen mod, Integrin act MD) | MLL CXXC Fl 159µM | MLL CXXC TxRed inactive | MLL CXXC HTRF inactive
CCCCCCCCCCCCOCCOCCOCCOCCOCCOCCOCCOCCOCCO	Menin MLL FP TR inconclusive (no result: GLA inh pH 4.5, Integrin act MD)
O=C(O)c1cccc2c1NC(C(=O)O)C1CC(Sc3ccccc3[N+](=O)[O-])C(Cl)C21 (centres undefined)	Menin MLL FP TR 22µM
Cc1cc(OCC(=O)N[C@@H](Cc2ccccc2)C(=O)O)c2c3c(c(=O)oc2c1)CCCC3	none (no result: GLA inh pH 4.5, GLA spleen mod)
CC(C)CCCC(C)C1CCC2C3C(=O)C=C4CC(O)CC[C@@]4(C)C3CC[C@@]12C (some centres undefined)	Menin MLL FP TR inconclusive (no result: CXXC DNA block, Integrin act MD)
CC(=O)c1ccc2c(c1)C1C(Cl)C(Sc3ccccc3[N+](=O)[O-])CC1C(C(=O)O)N2 (centres undefined)	CXXC DNA block inconclusive, Menin MLL FP TR inconclusive
O=C(NC(=O)c1c(F)cccc1F)Nc1ccc(Cl)c(Oc2ncc(C(F)(F)F)cc2Cl)c1	none (no result: GLA inh pH 4.5, GLA spleen mod, Integrin act MD)
CSC[C@H](NC(=O)COc1cc2c(c3oc(=O)c(C)c(C)c13)CCC(C)(C)O2)C(=O)O	CXXC DNA block inconclusive (no result: GLA inh pH 4.5, GLA spleen mod) | MLL CXXC Fl inconclusive | MLL CXXC TxRed inconclusive | MLL CXXC HTRF inactive
COc1ccc(CCN)cc1O	Menin MLL FP TR inconclusive (no result: Integrin act MD)
NCCc1cc(O)c(O)cc1O	Menin MLL FP TR 40µM, Menin MLL FP FL inconclusive (no result: Integrin act MD)
CCC(=O)OC1CCC2C3CCc4cc(O)ccc4C3CC[C@]12C (some centres undefined)	none (no result: CXXC DNA block, Integrin act MD)
COc1ccc(/C=C2/C(=O)NC(=O)N(C3CCCCC3)C2=O)cc1CSc1ccccn1	CXXC DNA block inconclusive, Menin MLL FP TR inconclusive (no result: Integrin act MD) | MLL CXXC Fl 142µM | MLL CXXC TxRed 142µM | MLL CXXC HTRF 77µM
CC(C)NCC(O)COc1cccc2[nH]ccc12 (centres undefined)	GLA spleen mod 10µM! (no result: Integrin act MD)
O=C(O)Cn1cc(/C=C2\C(=O)NC(=O)N(c3ccc(F)cc3)C2=O)c2ccccc21	CXXC DNA block inconclusive, Menin MLL FP FL inconclusive (no result: GLA inh pH 4.5, GLA spleen mod, Integrin act MD) | MLL CXXC Fl inconclusive | MLL CXXC TxRed 89µM | MLL CXXC HTRF inconclusive
O=C(O)CCn1cc(C=C2C(=O)NC(=S)NC2=O)c(-c2cc3ccccc3oc2=O)n1	Menin MLL FP FL inconclusive
CN1C(=O)C(=Cc2ccccc2OCc2ccc(C(=O)O)cc2)C(=O)N(C)C1=O	CXXC DNA block 20µM | MLL CXXC Fl inconclusive | MLL CXXC TxRed 142µM | MLL CXXC HTRF 61µM
N[C@@H](Cc1ccc(O)cc1)C(=O)O	none (no result: Integrin act MD)
COC(=O)Cn1cc(/C=C2\C(=O)NC(=O)N(c3ccc(OC)cc3)C2=O)c2ccccc21	CXXC DNA block inconclusive, Menin MLL FP FL inconclusive (no result: GLA inh pH 4.5, GLA spleen mod)
CCCCOCCCn1c(N)c(C(=O)OCCOC)c2nc3ccccc3nc21	Menin MLL FP TR 28µM
O=C(O)c1cc(Oc2ccc([N+](=O)[O-])cc2)cc(Oc2ccc([N+](=O)[O-])cc2)c1	Menin MLL FP TR inconclusive (no result: GLA inh pH 4.5, CXXC DNA block, Integrin act MD)
CN1C[C@@H](CO)C=C2c3cccc4[nH]cc(c34)CC21 (some centres undefined)	Menin MLL FP FL inconclusive (no result: CXXC DNA block, Integrin act MD)
O=C(O)c1ccccc1-c1c2cc(Br)c(=O)cc-2oc2[c]([Hg])c(O)c(Br)cc12	CXXC DNA block inconclusive, Menin MLL FP TR inconclusive, Menin MLL FP FL inconclusive (no result: Integrin act MD) | MLL CXXC Fl 0.76µM | MLL CXXC TxRed inactive | MLL CXXC HTRF 23µM
CC1(C)C(C(=O)O)N2C(=O)CC2S1(=O)=O (centres undefined)	Menin MLL FP TR inconclusive (no result: CXXC DNA block, Integrin act MD)
CN1C(=O)C(=Cc2ccc(N3CCCCC3)o2)C(=O)N(C)C1=S	Menin MLL FP TR 25µM, Menin MLL FP FL inconclusive
